These results are taken from PubChem BioAssay (Tox21).

Assay [1] can be described thus: Nuclear factor erythroid 2-related factor 2/antioxidant responsive element (Nrf2/ARE) small molecule agonists: qHTS cell viability counter screen in human keratinocytes (AID 1919968; active = well fitted curve in the direction sought with a large enough effect in the repeat runs; an effect the other way counts as inactive or inconclusive; also: nearly all actives have a fitted effect of over 55% in size; also: potency is read from the fitted curve at half-maximal effect). A digest of the protocol:
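Seed 1,500 KeratinoSens cells per well, then incubate 5 h at 37 C/5% CO2. Add compounds in DMSO and incubate 23 h. Add CellTiter-Fluor, wait 1 h and read fluorescence.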
In general terms: Quantitative high-throughput screening tests each substance at several concentrations.

Assay [2] can be described thus: Nuclear factor erythroid 2-related factor 2/antioxidant responsive element (Nrf2/ARE) small molecule agonists: luciferase reporter gene qHTS assay in human keratinocytes (AID 1919969). Also: nearly all actives have a fitted effect of over 35% in size. Also: potency is read from the fitted curve at half-maximal effect. A general note: Reporter assays use an easily measured gene product as a stand-in for the process of interest.
The target of assay [3] is Gonadotropin-releasing hormone receptor (Homo sapiens) (UniProt P30968). The experiment in a line: Human gonadotropin-releasing hormone receptor (GnRHR) small molecule agonists, calcium flux assay in GnRHR-HEK293 cells (AID 1920063). Also: nearly all actives have a fitted effect of over 35% in size. A digest of the protocol: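 Cells: HEK293 stably expressing human GnRHR. Steps: overnight (18 h) culture, 1 h calcium dye loading at 37 C, compound addition, kinetic fluorescence read at 480/540 nm. Each compound tested at 15 concentrations in triplicate.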
A general note: Calcium assays in cells follow changes in intracellular calcium, usually with a dye or a luminescent sensor.

Assay [4] can be described thus: G protein-coupled receptor (GPCR) small molecule agonists, calcium flux assay: HEK293 wild type cell line counter screen (AID 1920065). The essentials: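 Counter-screen of the Tox21 10K library for non-specific calcium release: dye-loaded cells received compounds in DMSO and were monitored by kinetic fluorescence (480/540 nm, 3 min). Fifteen concentrations, run in triplicate.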

Assay [5] is described as follows: p53 small molecule agonists, cell-based qHTS assay with human liver microsomes: qHTS cell viability counter screen (AID 1963579). Also: nearly all actives have a fitted effect of over 45% in size. The essentials: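 p53RE-bla cells (4,000/well) were pre-incubated 5 h at 37 C, then given compounds in DMSO plus human liver microsomes (0.5 mg/mL final) and NADPH (0.5 mg/mL final) for 16 h at 37 C. Viability was read by CellTiter-Glo luminescence.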

Assay [6] in a line: p53 small molecule agonists, cell-based qHTS assay: qHTS cell viability counter screen (AID 1963581). Also: nearly all actives have a fitted effect of over 45% in size. Also: potency is read from the fitted curve at half-maximal effect. The essentials:
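Cells: HCT-116 with p53 response element-driven beta-lactamase. Treatment: 16 h, 37 C, compounds in DMSO. Read: CellTiter-Glo luminescence after 30 min RT.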

Assay [7] is described as follows: p53 small molecule agonists, cell-based qHTS assay (AID 1963582; active = well fitted activation curve with a large enough effect in the signal ratio in the repeat runs, not every such curve was filed as active; the % refers to the signal ratio). A digest of the protocol:
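Quantitative HTS in p53RE-bla cells: after a 5 h settling period, compounds delivered in DMSO were left on cells for 16 h at 37 C, and reporter induction was measured as fluorescence following 2 h substrate loading.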

Assay [8] addresses 5-hydroxytryptamine receptor 2A (Homo sapiens) (UniProt P28223). Put plainly: 5-hydroxytryptamine receptor 2A (HTR2A) small molecule antagonists, cell-based qHTS assay (AID 1963586). Also: nearly all actives have a fitted effect of over 45% in size. A digest of the protocol: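 Antagonist-mode intracellular calcium assay: DOI (4 nM) added after 5 min compound pre-incubation at room temperature to dye-loaded HTR2A-CHO cells. Fluorescence followed for 3 min, sampled every second.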

For assay [9] the target is unchanged. Put plainly: 5-hydroxytryptamine receptor 2A (HTR2A) small molecule agonists, cell-based qHTS assay (AID 1963587). Also: nearly all actives have a fitted effect of over 30% in size. Also: potency is read from the fitted curve at half-maximal effect. A digest of the protocol: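 CHO cells stably expressing human HTR2A, plated 18 h, loaded with calcium dye 1 h at 37 C. Agonist mode: compounds added and intracellular calcium fluorescence recorded kinetically for 2 min at 1 sec intervals.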
Assay [10] has as its target Muscarinic acetylcholine receptor M1 (Homo sapiens) (UniProt P11229). The experiment in a line: Cholinergic receptor muscarinic 1 (CHRM1) small molecule agonists, cell-based qHTS assay (AID 1963589). Also: nearly all actives have a fitted effect of over 35% in size. A digest of the protocol: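 Agonist-mode qHTS in CHO cells stably carrying human muscarinic M1. Intracellular calcium is tracked by fluorescence every second after compound transfer; each compound runs at 15 concentrations in three independent runs.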

Assay [11] is described as follows: cAMP Responsive Elements (CRE) small molecule agonists, cell-based qHTS assay (AID 1963590). A digest of the protocol:
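Agonist mode qHTS in CRE-bla HEK 293T cells: compounds dosed from DMSO for 3 h at 37 C/5% CO2, followed by LiveBLAzer B/G FRET substrate for 2 h at room temperature.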

Assay [12] in a line: cAMP Responsive Elements (CRE) small molecule antagonists, cell-based qHTS assay (AID 1963591; active = well fitted inhibition curve with a large enough effect in the signal ratio in the repeat runs, not every such curve was filed as active; the % refers to the signal ratio). A digest of the protocol:
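Antagonist mode: test compounds are co-incubated with the adenylyl cyclase activator NKH477 (0.25 uM final) on CRE-bla HEK293T cells for 3 h at 37 °C, followed by LiveBLAzer substrate loading.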

Assay [13] deals with Beta-2 adrenergic receptor (Homo sapiens) (UniProt P07550). The experiment in a line: Adrenergic beta2 receptor (ADRB2) small molecule antagonists, cell-based qHTS assay (AID 1963592). Also: series mostly up to about 92 µM; nearly all actives have a fitted effect of over 50% in size. A digest of the protocol: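 Cells (CHO, stable ADRB2 overexpression) incubated 18-20hr at 37C; compounds added from DMSO; agonist mix (1nM isoproterenol, 100uM IBMX, 25uM Ro-20-1724) added; 0.5hr RT; d2-cAMP and anti-cAMP-cryptate added; 1hr RT; 665/615 nm read.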

In assay [14] the target is KiSS-1 receptor (Homo sapiens) (UniProt Q969F8). Put plainly: Human kisspeptin (KISS1R) small molecule agonists, calcium flux assay in KISS1R-HEK293 cells (AID 1920064; active = well fitted curve in the direction sought with a large enough effect in the repeat runs; an effect the other way counts as inactive or inconclusive). The essentials:
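Cells plated and incubated 18 h; dye added, 1 h at 37 C; compounds in DMSO pinned in; signal read at 480/540 nm every second for 3 min. Each compound tested at 15 concentrations in triplicate.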

Assay [15] in a line: p53 small molecule agonists, cell-based qHTS assay with human liver microsomes (AID 1963577). A digest of the protocol: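 p53RE-bla reporter cells were pre-incubated 5 h at 37 C, then treated with compounds plus human liver microsomes (0.5 mg/mL final) and NADPH (0.5 mg/mL final) for 16 h at 37 C. Beta-lactamase activity was read by LiveBLAzer fluorescence after 2 h at room temperature.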

Assay [16] can be described thus: p53 small molecule agonists, cell-based qHTS assay with rat liver microsomes (AID 1963578). The essentials:
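p53RE-bla cells were exposed to compounds together with rat liver microsomes (0.5 mg/mL final) and NADPH (0.5 mg/mL final) for 16 h at 37 C, then read by LiveBLAzer beta-lactamase fluorescence after 2 h at room temperature.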

Assay [17] is described as follows: p53 small molecule agonists, cell-based qHTS assay with rat liver microsomes: qHTS cell viability counter screen (AID 1963580). Also: nearly all actives have a fitted effect of over 45% in size. Also: potency is read from the fitted curve at half-maximal effect. A digest of the protocol:
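Viability is assessed in parallel with the p53 reporter read: HCT-116 p53RE-bla cells receive compounds plus rat microsomes and NADPH (0.5 mg/mL final apiece), incubate 16 h at 37 C, and then CellTiter-Glo luminescence is recorded.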

For assay [18], the target named is Muscarinic acetylcholine receptor M1 (Homo sapiens) (UniProt P11229). The experiment in a line: Cholinergic receptor muscarinic 1 (CHRM1) small molecule antagonists, cell-based qHTS assay (AID 1963588). Also: nearly all actives have a fitted effect of over 40% in size. The essentials:
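CHRM1-CHO calcium-flux assay, antagonist mode. Cells were seeded 18 h, dye-loaded 1 h at 37 C and given compound for 5 min at RT, then acetylcholine was added at 50nM. FDSS fluorescence was read 3 min; 15 concentrations, three runs.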

Assay [19] addresses D(2) dopamine receptor (Homo sapiens) (UniProt P14416). The experiment in a line: Dopamine D2 receptor (DRD2) small molecule agonists, cell-based qHTS assay (AID 1963594). Also: nearly all actives have a fitted effect of over 35% in size. The essentials: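 HEK293 cells stably expressing human DRD2, pre-treated with PDE inhibitor Ro20-1724 (0.1 mM final) and compound 10 min at room temperature, then stimulated with NKH477 (200nM […]) for 30 min. cAMP read by HTRF (665/620 nm).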

For assay [20] the target is unchanged. Put plainly: Dopamine D2 receptor (DRD2) small molecule antagonists, cell-based qHTS assay (AID 1963595; active = well fitted inhibition curve with a large enough effect in the signal ratio in the repeat runs, with a control signal flat; the % refers to the signal ratio). The essentials:
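Cells were plated and grown for 24 h at 37 °C. Ro20-1724 (0.1 mM final) went in first, then compound for 10 min. NKH477 (200 nM) with quinpirole (12 nM) followed for 30 min at RT, then HTRF detection reagents for 1 h.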

A number with no mark means an inactive call. Results filed as inconclusive are left out. Calls of active or inactive are those of the source. Unless noted, calls follow the shape of the full dose curve.

Sequence of Beta-2 adrenergic receptor (Homo sapiens) (P07550 whole entry, looked up): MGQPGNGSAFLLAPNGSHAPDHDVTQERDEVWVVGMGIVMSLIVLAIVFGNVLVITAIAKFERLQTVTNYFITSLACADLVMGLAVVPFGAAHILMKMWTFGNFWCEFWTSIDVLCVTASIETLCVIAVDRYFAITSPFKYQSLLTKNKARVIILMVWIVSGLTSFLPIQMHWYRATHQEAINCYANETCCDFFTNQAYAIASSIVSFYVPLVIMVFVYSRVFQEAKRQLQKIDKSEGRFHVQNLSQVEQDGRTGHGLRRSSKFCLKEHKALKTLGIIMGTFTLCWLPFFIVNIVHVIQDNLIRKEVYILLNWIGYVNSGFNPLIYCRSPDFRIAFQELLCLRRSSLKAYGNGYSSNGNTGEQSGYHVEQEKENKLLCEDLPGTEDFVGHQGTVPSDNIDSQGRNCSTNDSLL
Sequence of Gonadotropin-releasing hormone receptor (Homo sapiens) (P30968 whole entry, looked up): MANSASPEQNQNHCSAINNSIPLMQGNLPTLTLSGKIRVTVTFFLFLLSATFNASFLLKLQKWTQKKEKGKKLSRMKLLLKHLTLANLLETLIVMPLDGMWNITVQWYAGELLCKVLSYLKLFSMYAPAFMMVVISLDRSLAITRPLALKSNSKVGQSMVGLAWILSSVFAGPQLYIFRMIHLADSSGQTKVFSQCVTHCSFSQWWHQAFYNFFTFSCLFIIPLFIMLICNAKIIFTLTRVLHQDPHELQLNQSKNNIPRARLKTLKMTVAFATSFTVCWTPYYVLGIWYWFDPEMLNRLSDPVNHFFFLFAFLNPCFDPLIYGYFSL
Sequence of Muscarinic acetylcholine receptor M1 (Homo sapiens) (P11229 whole entry, looked up): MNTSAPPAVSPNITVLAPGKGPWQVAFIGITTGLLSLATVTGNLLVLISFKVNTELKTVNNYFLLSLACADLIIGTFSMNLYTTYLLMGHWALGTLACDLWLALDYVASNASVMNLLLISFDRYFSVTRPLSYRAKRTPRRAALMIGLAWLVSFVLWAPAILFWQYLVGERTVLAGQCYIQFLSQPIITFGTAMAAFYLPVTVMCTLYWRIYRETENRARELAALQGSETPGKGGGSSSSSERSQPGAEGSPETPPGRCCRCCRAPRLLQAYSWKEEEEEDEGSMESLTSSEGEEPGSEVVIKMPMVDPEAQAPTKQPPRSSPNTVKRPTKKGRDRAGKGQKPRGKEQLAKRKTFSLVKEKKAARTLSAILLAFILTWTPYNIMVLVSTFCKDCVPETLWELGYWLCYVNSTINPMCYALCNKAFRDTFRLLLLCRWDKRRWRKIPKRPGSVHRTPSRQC
Sequence of 5-hydroxytryptamine receptor 2A (Homo sapiens) (P28223 whole entry, looked up): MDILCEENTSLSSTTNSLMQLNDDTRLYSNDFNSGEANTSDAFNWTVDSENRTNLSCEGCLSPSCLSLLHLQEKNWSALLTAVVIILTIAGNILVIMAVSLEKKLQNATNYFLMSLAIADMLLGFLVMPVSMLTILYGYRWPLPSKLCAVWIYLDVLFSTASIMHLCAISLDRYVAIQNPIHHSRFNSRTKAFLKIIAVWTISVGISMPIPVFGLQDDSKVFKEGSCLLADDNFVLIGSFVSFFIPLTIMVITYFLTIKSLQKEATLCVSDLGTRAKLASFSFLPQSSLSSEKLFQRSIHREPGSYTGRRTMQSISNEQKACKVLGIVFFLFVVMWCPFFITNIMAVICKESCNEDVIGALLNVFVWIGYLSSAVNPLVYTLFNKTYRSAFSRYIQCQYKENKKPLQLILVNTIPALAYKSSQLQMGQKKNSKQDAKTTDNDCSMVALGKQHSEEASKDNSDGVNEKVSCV
Sequence of KiSS-1 receptor (Homo sapiens) (Q969F8 whole entry, looked up): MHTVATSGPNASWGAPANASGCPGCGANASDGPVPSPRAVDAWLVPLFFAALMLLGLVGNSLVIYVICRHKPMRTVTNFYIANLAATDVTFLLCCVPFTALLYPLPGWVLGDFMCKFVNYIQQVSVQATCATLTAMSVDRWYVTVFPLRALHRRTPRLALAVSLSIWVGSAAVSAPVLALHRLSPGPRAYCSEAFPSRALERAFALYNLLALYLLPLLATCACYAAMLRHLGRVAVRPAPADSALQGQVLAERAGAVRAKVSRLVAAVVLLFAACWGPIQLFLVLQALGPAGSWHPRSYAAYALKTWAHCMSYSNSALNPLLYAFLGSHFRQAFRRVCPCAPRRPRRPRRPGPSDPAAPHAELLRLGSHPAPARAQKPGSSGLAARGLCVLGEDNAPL
Sequence of D(2) dopamine receptor (Homo sapiens) (P14416 whole entry, looked up): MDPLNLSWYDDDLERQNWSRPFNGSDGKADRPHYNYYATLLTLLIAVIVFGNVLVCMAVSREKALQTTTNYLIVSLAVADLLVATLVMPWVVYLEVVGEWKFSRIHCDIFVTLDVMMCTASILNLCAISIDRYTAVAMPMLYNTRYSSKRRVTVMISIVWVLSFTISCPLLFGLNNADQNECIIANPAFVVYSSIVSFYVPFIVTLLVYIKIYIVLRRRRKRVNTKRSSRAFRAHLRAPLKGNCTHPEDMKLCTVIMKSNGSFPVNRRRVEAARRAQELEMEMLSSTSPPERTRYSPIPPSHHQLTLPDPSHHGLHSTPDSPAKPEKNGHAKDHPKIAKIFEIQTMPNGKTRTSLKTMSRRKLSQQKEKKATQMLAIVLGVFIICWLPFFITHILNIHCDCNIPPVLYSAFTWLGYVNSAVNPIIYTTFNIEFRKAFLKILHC

As for `COP(=S)(OC)Oc1ccc([N+](=O)[O-])c(C)c1`, the Potency result in assay [1], in [2], in assay [3], in assay [4], in [5] and in [7] was “inactive” each time. Also, the Potency entry in assay [8], in [9], in assay [10], in [11], in assay [12] and in assay [13] was “inactive” throughout. Moreover, the Potency in assay [6] was 0.363 µM (active).
As to `CC(=O)[C@H]1CC[C@H]2[C@@H]3CC[C@H]4C[C@H](O)CC[C@]4(C)[C@H]3C(=O)C[C@]12C`, the Potency result in assay [1], in assay [2], in assay [14], in [4], in assay [15] and in assay [16] was “inactive” each time. Further, the Potency result in assay [17], in assay [6], in assay [7], in assay [9], in assay [18] and in assay [10] was “inactive” throughout. The Potency entry in [11], in assay [13], in assay [19] and in assay [20] was “inactive” in each case.
Turning to `CN1[C@@H]2CC[C@H]1CC(OC(=O)c1cc(Cl)cc(Cl)c1)C2` (stereo not given in full), the Potency result in assay [1], in assay [2], in assay [14], in assay [4], in assay [15] and in assay [16] was “inactive” throughout. Also, the Potency result in [5], in [17], in assay [6], in [7], in assay [8] and in assay [9] was “inactive” in each case. Further, the Potency result in assay [10], in assay [11], in assay [12], in [13], in [19] and in [20] was “inactive” each time.
In the case of `CN(N=O)c1ccc([N+](=O)[O-])cc1`, the Potency result in assay [1], in assay [2], in [3], in [4], in assay [5] and in assay [6] was “inactive” each time. The Potency result in assay [8], in assay [9], in assay [18], in [12], in [13] and in assay [19] was “inactive” each time. The Potency entry in assay [20] is “inactive”.
Consider `O=C1C=CC(=O)c2ccccc21`, for which the Potency in [1] was 15.4 µM (active); in [2], 6.11 µM (active); in assay [17], 20.4 µM (active); in assay [9], 21.9 µM (active). In addition, the Potency entry in assay [14], in [4], in assay [15], in [16], in [6] and in [7] was “inactive” each time. The Potency entry in [8], in assay [18], in assay [10], in [13] and in assay [19] was “inactive” in each case.
For `CC(O)CCl` (stereo not given), the Potency entry in assay [1], in assay [2], in [3], in [4], in assay [5] and in assay [17] was “inactive” each time. The Potency entry in [6], in assay [8], in assay [9], in assay [18], in assay [10] and in assay [12] was “inactive” throughout. Further, the Potency result in assay [13], in [19] and in assay [20] was “inactive” each time.
